Potency data for 29 compounds are collected here from PubChem BioAssay (NCATS).

Each structure is given as a SMILES string. Results filed as inconclusive are left out. A call without a number means that no potency is given here. Calls of active or inactive are those of the source. The call rests on the fitted dose curve; in most records, active means well fitted curve in the direction sought with a large enough effect; inconclusive means small, poorly fitted or top-dose-only effect, or another doubt; inactive means no such curve, though single readings can be large; an effect the other way counts as inactive or inconclusive.
Potency means the concentration at half of the fitted maximal effect.

The first assay can be described thus: Quantitative High-Throughput drug screen in 47 multiple myeloma cell lines against the NCATS MIPE library collection: KHM11_PLB cell viability assay (AID 1918962). Further: nearly all actives have a fitted effect of over 35% in size. The conditions noted are these: KHM11 myeloma cell viability, CellTiter-Glo ATP luminescence, 48 h; series mostly up to 45.8 µM. The method in brief: (§1)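 Myeloma cells (500 per well) were exposed to MIPE 4.0 compounds by pin transfer and incubated 48 hours at 37C, 5% CO2. Viability was read as ATP by CellTiter-Glo luminescence, normalised to DMSO (100%) and media-only (0%) wells.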
In general terms: Cellular ATP, detected with luciferase, serves as a proxy for viable cell number.
On to `Cc1ccc(NC(=O)c2cccc(C(C)(C)C#N)c2)cc1Nc1ccc2ncn(C)c(=O)c2c1`, for which the Potency was 0.166 µM (active). Still for that read-out and setting: the same measure for `CC(C)(C)OC(=O)CN(Cc1ccc(Cl)cc1)Cc1ccc([N+](=O)[O-])s1`: “inactive”; for `Cc1csc(NC(=O)c2sc3nc4c(c(C(F)(F)F)c3c2N)CCC4)n1`: “inactive”; for `NC(=O)C1CCCc2c1[nH]c1ccc(Cl)cc21` (centres undefined): 14.8 µM (active). The same measure, in the same setting: the same measure for `CC[C@@H](C)[C@H](NC(=O)[C@H](CC1CCCCC1)NC(=O)c1ccno1)C(=O)N1CCC2(CCc3ccccc32)CC1`: “inactive”; for `CC(C)(C)NCC(O)c1ccc(O)c(CO)c1` (centres undefined): “inactive”. With `Cc1c(CN2CCN(C(=O)C(C)C)CC2)sc2c(N3CCOCC3)nc(-c3cnc(N)nc3)nc12`, the Potency is 0.132 µM (active). Take `Cc1c(CCOc2ccc(C(=O)O)cc2)c2cc(Cl)ccc2n1C(c1ccccc1)c1ccccc1`: the Potency entry is “inactive”. Still for that read-out and setting: the same measure for `COc1ccc(COc2cc3oc(=O)c4cc(C(C)O)ccc4c3cc2OC)cc1` (centres undefined): 7.43 µM (active); for `CNC(=O)c1ccc(N2C(=S)N(c3ccc(C#N)c(C(F)(F)F)c3)C(=O)C2(C)C)cc1F`: “inactive”; for `Cc1ccc(N(CC2=NCCN2)c2cccc(O)c2)cc1`: “inactive”. On the same count and under the same terms, next, `CC(C[N+](C)(C)C)OC(N)=O` (centres undefined): “inactive”; `CS(=O)(=O)c1cccc(CNc2nc(Nc3ccc4c(c3)CCC(=O)N4)ncc2C(F)(F)F)c1`: 14.8 µM (active).

In the case of `CC(C)(N)C(=O)N[C@H](COCc1ccccc1)C(=O)N1CCC2(CC1)CN(S(C)(=O)=O)c1ccccc12`, the Potency is 18.7 µM (active). On the same count and under the same terms, next, `CCC(C)N(C)C(=O)c1cc2ccccc2c(-c2ccccc2Cl)n1` (centres undefined): “inactive”; `Nc1nc2ccc(OC(F)(F)F)cc2s1`: “inactive”; `COc1cccc2cc(-c3nc(C4CCC(C(=O)O)CC4)n4ncnc(N)c34)[nH]c12` (centres undefined): 0.118 µM (active). On to `CC1(C)CNc2cc(NC(=O)c3cccnc3NCc3ccncc3)ccc21`, for which the Potency entry is “inactive”.

A further assay can be described thus: Quantitative High-Throughput drug screen in 47 multiple myeloma cell lines against the NCATS MIPE library collection: JIM3_ECACC cell viability assay (AID 1918963; further: nearly all actives have a fitted effect of over 35% in size). The conditions noted are these: JIM3 myeloma viability, CellTiter-Glo ATP, 48 h; series mostly up to 45.8 µM. An outline of the steps: as §1
Regarding `NC(=O)c1ccc(-c2nc(-c3ccc4c(c3)OCCO4)c(-c3ccccn3)[nH]2)cc1`, the Potency result was “inactive”. Still for that read-out and setting: next, `COc1ccc2c3n(c(=NC(=O)c4cccnc4)nc2c1OC)CCN3`: 18.7 µM (active). Turning to `Cc1ccc(NC(=O)c2cccc(C(C)(C)C#N)c2)cc1Nc1ccc2ncn(C)c(=O)c2c1`, the Potency is 11.8 µM (active). Take `CC(C)(C)OC(=O)CN(Cc1ccc(Cl)cc1)Cc1ccc([N+](=O)[O-])s1`: the Potency is 16.6 µM (active). On the same count and under the same terms, the same measure for `Cc1csc(NC(=O)c2sc3nc4c(c(C(F)(F)F)c3c2N)CCC4)n1`: “inactive”; for `Cc1cc([C@@H](C)Nc2ccccc2C(=O)O)c2nc(N3CCOCC3)cc(=O)n2c1`: 13.6 µM (active); for `NC(=O)C1CCCc2c1[nH]c1ccc(Cl)cc21` (centres undefined): “inactive”. In the case of `NC(N)=NC(=O)c1nc(Cl)c(N)nc1N`, the Potency result is “inactive”. Same read-out and setting: next, `CC(C)(C)NCC(O)c1ccc(O)c(CO)c1` (centres undefined): “inactive”; `CCOc1ccc(Cc2cc([C@@H]3O[C@H](CO)[C@@H](O)[C@H](O)[C@@H]3O)ccc2Cl)cc1`: 20.9 µM (active).

For the compound `Cc1c(CN2CCN(C(=O)C(C)C)CC2)sc2c(N3CCOCC3)nc(-c3cnc(N)nc3)nc12`, the Potency was 0.418 µM (active). Still for that read-out and setting: the same measure for `Cc1c(CCOc2ccc(C(=O)O)cc2)c2cc(Cl)ccc2n1C(c1ccccc1)c1ccccc1`: “inactive”.

Consider `COc1ccc(COc2cc3oc(=O)c4cc(C(C)O)ccc4c3cc2OC)cc1` (centres undefined), for which the Potency is 16.6 µM (active). The same measure, in the same setting: the same measure for `CNC(=O)c1ccc(N2C(=S)N(c3ccc(C#N)c(C(F)(F)F)c3)C(=O)C2(C)C)cc1F`: “inactive”. The same measure, in the same setting: next, `CC(C[N+](C)(C)C)OC(N)=O` (centres undefined): 0.0083 µM (active); `CS(=O)(=O)c1cccc(CNc2nc(Nc3ccc4c(c3)CCC(=O)N4)ncc2C(F)(F)F)c1`: 18.7 µM (active); `CC(C)(N)C(=O)N[C@H](COCc1ccccc1)C(=O)N1CCC2(CC1)CN(S(C)(=O)=O)c1ccccc12`: 7.43 µM (active). In the case of `N[C@@H]1CONC1=O`, the Potency entry is “inactive”. On the same count and under the same terms, the same measure for `N#CC[C@H](C1CCCC1)n1cc(-c2ncnc3[nH]ccc23)cn1`: 6.62 µM (active).

As to `COc1ccccc1-c1cccc(-c2c(O)c3cc(C#N)c(Cl)cc3[nH]c2=O)c1`, the Potency was 42.9 µM (active). Consider `O=C(Nc1nc2ccccc2n1CCN1CCOCC1)c1cccc([N+](=O)[O-])c1`, for which the Potency result was “inactive”. Still for that read-out and setting: next, `COc1ccc2nc(S(=O)Cc3ncc(C)c(OC)c3C)[nH]c2c1` (centres undefined): “inactive”.

For `Nc1nc2ccc(OC(F)(F)F)cc2s1`, the Potency entry was “inactive”. Still for that read-out and setting: next, `CC1(C)CNc2cc(NC(=O)c3cccnc3NCc3ccncc3)ccc21`: “inactive”.

The next assay in a line: Quantitative High-Throughput drug screen in 47 multiple myeloma cell lines against the NCATS MIPE library collection: JIM1_ECACC cell viability assay (AID 1918964). The conditions noted are these: JIM1 myeloma viability, CellTiter-Glo ATP luminescence, 48 h; series mostly up to 45.8 µM. An outline of the steps:
as §1
Turning to `Cc1c(CN2CCN(C(=O)C(C)C)CC2)sc2c(N3CCOCC3)nc(-c3cnc(N)nc3)nc12`, the Potency was 0.0132 µM (active). Still for that read-out and setting: next, `Cc1c(CCOc2ccc(C(=O)O)cc2)c2cc(Cl)ccc2n1C(c1ccccc1)c1ccccc1`: “inactive”; `CC(C[N+](C)(C)C)OC(N)=O` (centres undefined): “inactive”; `CC(C)(N)C(=O)N[C@H](COCc1ccccc1)C(=O)N1CCC2(CC1)CN(S(C)(=O)=O)c1ccccc12`: “inactive”. In the case of `N[C@@H]1CONC1=O`, the Potency result is “inactive”. Still for that read-out and setting: next, `O=C(c1cc(Cc2n[nH]c(=O)c3ccccc23)ccc1F)N1CCN(C(=O)C2CC2)CC1`: “inactive”. For `O=C(Nc1nc2ccccc2n1CCN1CCOCC1)c1cccc([N+](=O)[O-])c1`, the Potency was 5.26 µM (active).
